Source: PubChem BioAssay (NCATS)
Values joined by “and” are separate entries in the source; they are usually repeats but may differ in a detail not shown here. Equal entries are not always repeated. Results filed as inconclusive are left out. Active and inactive are the calls of the source. Unless noted, calls follow the shape of the dose curve; as a rule, active = well fitted curve in the direction sought with a large enough effect; inconclusive = small, poorly fitted or top-dose-only effect, or another doubt; inactive = no such curve, though single readings can be large; an effect the other way counts as inactive or inconclusive.

Legend:
[1] = qHTS for differential inhibitors of proliferation of Plasmodium falciparum line 3D7 (AID 1876); also: potency is read from the fitted curve at half-maximal effect
[2] = qHTS for differential inhibitors of proliferation of Plasmodium falciparum line D10 (AID 1877);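 also: potency is read from the fitted curve at half-maximal effect; parasites grown with compound for 72 h before DNA staining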
[3] = qHTS for differential inhibitors of proliferation of Plasmodium falciparum line Dd2 (AID 1882); settings: Potency: Plasmodium falciparum Dd2 proliferation inhibition; also: potency is read from the fitted curve at half-maximal effect; nearly all actives have a fitted effect of over 65% in size
Procedure, shortened: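 RBC culture, 0.3% parasitemia / 2.5% Hct final; cpd added by pin tool in DMSO; 72 h, 37 C, 5% CO2; lysis buffer + SYBR Green I, o/n RT dark; FI 485/535; norm. to artemisinin 0.29 uM and DMSO.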

[4] = qHTS for differential inhibitors of proliferation of Plasmodium falciparum line W2 (AID 1883); settings: Potency: Plasmodium falciparum W2 proliferation inhibition;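 also: potency is read from the fitted curve at half-maximal effect; parasites grown with compound for 72 h before lysis and staining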
[5] = qHTS for differential inhibitors of proliferation of Plasmodium falciparum line HB3 (AID 1886); settings: Potency: Plasmodium falciparum HB3 proliferation inhibition;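 also: potency is read from the fitted curve at half-maximal effect; parasites grown with compound for 72 h before SYBR Green readout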
[6] = target: ATP-dependent DNA helicase Q1 (Homo sapiens) (UniProt P46063); assay: qHTS Validation Assay for Inhibitors of RecQ-Like Dna Helicase 1 (RECQ1) (AID 2353)
Procedure, shortened: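 RECQ1T1 50 nM; forked duplex (20 bp + 30-nt ss tails) 200 nM, ATP 2 mM final; pH 8.0, 2 mM MgCl2, 2.5 ug/ml poly(dI-dC); 15 min compound preincubation; discontinuous kinetic read over 2 h at RT.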

[7] = Cytometric Cell-Based qHTS for Inhibitors of the mTORC1 Signaling Pathway in MEF (Tsc2-/-, p53-/-) Cells (AID 2660);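 also: Tsc2 and p53 null MEFs carrying empty vector with compound for 24 h; percent of cells above a phospho-rpS6 to PI ratio cutoff in each well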
Procedure, shortened: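 Readout: Alexa-488 phospho-rpS6 (Ser235/236) intensity divided by PI intensity, thresholded against 7.5 nM rapamycin wells and reported as % positive cells. PI cell count served as the viability measure. Compound exposure was 24 hrs at 37 degree Celsius.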

[8] = High Content Imaging Cell-Based qHTS for Inhibitors of the mTORC1 Signaling Pathway in MEF (Tsc2-/-, p53-/-) Cells (AID 2666); settings: at 38.3 µM (top of the series);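 also: percent of cells scored positive for phospho-rpS6 Ser235/236 immunostaining by imaging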
Procedure, shortened: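 Inhibition of rpS6 phosphorylation is measured by immunofluorescence imaging in empty-vector Tsc2-/-, p53-/- mouse embryonic fibroblasts after 24 hrs compound exposure at 37 degree Celsius. Results are reported as % positive cells per well.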

[9] = High Content Imaging Cell-Based qHTS for Inhibitors of the mTORC1 Signaling Pathway in MEF Cells (AID 2667);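 also: Tsc2-/- p53-/- MEFs stably re-expressing wild-type Tsc2 exposed 24 h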
Procedure, shortened: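 Fixed-cell imaging of phospho-S6 (Ser235/236, Alexa-488) after 24 hrs of compound treatment at 37 degree Celsius. Signal was normalized to Hoechst, and thresholds from the highest and lowest wells split cells into % active versus % non-active.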

[10] = target: Ubiquitin carboxyl-terminal hydrolase 2 (Homo sapiens) (UniProt O75604); assay: qHTS Validation Assay for Inhibitors of Ubiquitin-specific Protease USP2a Using CHOP2 as the Reporter (AID 463106)
Chain of Ubiquitin carboxyl-terminal hydrolase 2 (Homo sapiens) (O75604 whole entry, looked up): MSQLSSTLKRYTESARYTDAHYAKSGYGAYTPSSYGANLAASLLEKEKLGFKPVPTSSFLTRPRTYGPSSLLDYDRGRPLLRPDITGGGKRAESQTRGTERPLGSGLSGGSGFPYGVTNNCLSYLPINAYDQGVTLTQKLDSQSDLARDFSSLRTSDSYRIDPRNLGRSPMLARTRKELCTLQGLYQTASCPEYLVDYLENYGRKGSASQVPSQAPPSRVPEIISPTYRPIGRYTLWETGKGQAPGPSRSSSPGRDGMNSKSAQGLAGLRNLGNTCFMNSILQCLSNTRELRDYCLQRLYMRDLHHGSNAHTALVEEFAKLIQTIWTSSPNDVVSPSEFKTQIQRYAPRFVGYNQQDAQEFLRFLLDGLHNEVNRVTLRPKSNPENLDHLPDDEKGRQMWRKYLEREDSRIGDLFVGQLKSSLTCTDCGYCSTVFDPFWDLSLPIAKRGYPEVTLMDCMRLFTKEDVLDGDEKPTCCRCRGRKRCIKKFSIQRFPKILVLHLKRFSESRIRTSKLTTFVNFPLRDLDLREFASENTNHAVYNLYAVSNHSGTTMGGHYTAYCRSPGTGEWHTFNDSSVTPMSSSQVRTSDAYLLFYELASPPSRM
Procedure, shortened: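 Inhibition is expressed relative to NEM as the full-inhibition control, with concentration-response curves classed by fit quality, magnitude and activity. Enzyme (USP2 core, 10nM) meets 25nM Ub-CHOP2 after compound preincubation; readings are taken at 60min.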

[11] = target: DNA polymerase III PolC-type (Bacillus subtilis (strain 168)) (UniProt P13267); assay: qHTS Validation Assay for the Inhibitors of DNA Replication in Gram-Positive Bacteria (AID 485295);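 also: reconstituted holoenzyme with PolC plus beta clamp SSB and primase; PicoGreen fluorescence of double-stranded DNA made on primed circular M13 template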
Chain of DNA polymerase III PolC-type (Bacillus subtilis (strain 168)) (P13267 whole entry, looked up): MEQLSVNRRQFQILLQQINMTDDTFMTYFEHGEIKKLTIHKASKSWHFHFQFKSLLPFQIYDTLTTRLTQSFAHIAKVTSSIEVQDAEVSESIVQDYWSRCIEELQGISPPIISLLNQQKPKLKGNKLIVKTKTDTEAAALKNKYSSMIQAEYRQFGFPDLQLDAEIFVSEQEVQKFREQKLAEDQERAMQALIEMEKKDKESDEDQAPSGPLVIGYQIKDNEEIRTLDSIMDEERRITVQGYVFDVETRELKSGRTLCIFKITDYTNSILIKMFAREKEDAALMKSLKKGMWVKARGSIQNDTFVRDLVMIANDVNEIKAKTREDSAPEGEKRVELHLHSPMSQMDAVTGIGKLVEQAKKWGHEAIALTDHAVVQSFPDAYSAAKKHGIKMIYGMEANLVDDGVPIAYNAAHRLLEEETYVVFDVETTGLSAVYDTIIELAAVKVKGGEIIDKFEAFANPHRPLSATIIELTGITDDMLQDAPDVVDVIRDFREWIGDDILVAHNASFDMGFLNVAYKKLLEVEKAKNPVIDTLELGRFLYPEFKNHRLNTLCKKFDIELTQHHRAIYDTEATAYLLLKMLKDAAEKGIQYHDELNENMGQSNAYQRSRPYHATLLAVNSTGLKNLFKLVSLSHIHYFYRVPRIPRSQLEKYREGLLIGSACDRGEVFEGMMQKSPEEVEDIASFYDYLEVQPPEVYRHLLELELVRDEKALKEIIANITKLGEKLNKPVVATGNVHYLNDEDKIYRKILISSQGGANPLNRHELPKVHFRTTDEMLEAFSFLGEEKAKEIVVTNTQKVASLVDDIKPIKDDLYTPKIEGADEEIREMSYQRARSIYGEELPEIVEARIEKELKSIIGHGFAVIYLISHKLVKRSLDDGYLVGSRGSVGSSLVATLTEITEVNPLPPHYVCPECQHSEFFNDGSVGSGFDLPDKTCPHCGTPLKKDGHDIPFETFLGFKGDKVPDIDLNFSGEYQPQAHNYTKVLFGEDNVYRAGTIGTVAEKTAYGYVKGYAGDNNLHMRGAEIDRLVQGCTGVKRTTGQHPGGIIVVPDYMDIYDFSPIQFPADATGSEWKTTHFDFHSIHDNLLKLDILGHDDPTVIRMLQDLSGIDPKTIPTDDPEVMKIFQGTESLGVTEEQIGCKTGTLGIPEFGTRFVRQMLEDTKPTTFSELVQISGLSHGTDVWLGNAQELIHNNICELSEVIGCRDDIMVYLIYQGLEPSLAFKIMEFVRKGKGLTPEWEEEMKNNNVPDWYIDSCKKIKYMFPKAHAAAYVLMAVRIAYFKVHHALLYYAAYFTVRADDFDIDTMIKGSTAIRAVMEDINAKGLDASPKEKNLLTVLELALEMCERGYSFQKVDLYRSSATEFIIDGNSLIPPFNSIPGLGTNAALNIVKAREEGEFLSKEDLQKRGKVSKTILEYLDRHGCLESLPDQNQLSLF
Procedure, shortened: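 Primed replication of single-stranded M13Gori by a four-protein B. subtilis holoenzyme is measured at room temperature. Double-stranded product is quantified by PicoGreen fluorescence after an EDTA stop; inhibition is scaled between DMSO and EDTA controls.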

[12] = target: Tumor susceptibility gene 101 protein (Homo sapiens) (UniProt Q99816); assay: qHTS Validation Assay for Iinhibitors of HIV-1 Budding by Blocking the Interaction of PTAP/TSG101 (AID 485342; calls by dose curve)
Chain of Tumor susceptibility gene 101 protein (Homo sapiens) (Q99816 whole entry, looked up, the tested form may be a part): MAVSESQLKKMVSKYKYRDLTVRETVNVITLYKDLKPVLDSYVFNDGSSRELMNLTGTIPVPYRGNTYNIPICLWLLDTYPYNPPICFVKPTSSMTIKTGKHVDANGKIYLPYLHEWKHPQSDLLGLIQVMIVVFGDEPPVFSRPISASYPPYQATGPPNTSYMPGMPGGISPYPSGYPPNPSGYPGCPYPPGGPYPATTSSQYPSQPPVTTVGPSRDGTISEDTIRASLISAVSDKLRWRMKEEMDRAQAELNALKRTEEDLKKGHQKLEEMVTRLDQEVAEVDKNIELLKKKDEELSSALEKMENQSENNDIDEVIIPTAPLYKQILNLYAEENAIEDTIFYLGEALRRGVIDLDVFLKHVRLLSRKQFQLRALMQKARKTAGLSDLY
Procedure, shortened: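 Fluorescence anisotropy measured PTAP-Tsg101 interaction. Final concentrations were 10 uM protein domain and 50 nM labeled peptide, equilibrated 20 min at room temperature.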

[13] = target: Beta-2 adrenergic receptor (Homo sapiens) (UniProt P07550); assay: qHTS validation assay of beta-arrestin-biased ligands of beta2-adrenergic receptor (AID 485366)
Chain of Beta-2 adrenergic receptor (Homo sapiens) (P07550 whole entry, looked up): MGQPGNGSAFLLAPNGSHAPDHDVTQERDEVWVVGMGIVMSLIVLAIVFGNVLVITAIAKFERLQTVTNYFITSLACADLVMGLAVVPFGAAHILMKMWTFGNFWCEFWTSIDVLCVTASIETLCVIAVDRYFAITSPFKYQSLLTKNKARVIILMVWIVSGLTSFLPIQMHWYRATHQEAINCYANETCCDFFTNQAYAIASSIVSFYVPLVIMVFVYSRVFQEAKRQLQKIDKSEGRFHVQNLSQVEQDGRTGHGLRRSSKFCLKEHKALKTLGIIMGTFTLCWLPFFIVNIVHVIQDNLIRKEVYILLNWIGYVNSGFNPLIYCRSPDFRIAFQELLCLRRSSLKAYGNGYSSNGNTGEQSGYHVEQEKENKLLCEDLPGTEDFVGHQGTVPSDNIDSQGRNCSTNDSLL
Procedure, shortened: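 Agonist activity is measured as luciferase luminescence downstream of beta-arrestin recruitment to recombinant beta2-AR in Tango cells. Exposure lasts 18 hr at 37 degrees C, and curves are categorized by r2, response size and activity.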

[14] = target: ATP-dependent 6-phosphofructokinase (Trypanosoma brucei brucei) (UniProt O15648); assay: qHTS Validation Assay to Find Inhibitors of T. brucei phosphofructokinase (AID 485368)
Chain of ATP-dependent 6-phosphofructokinase (Trypanosoma brucei brucei) (O15648 whole entry, looked up): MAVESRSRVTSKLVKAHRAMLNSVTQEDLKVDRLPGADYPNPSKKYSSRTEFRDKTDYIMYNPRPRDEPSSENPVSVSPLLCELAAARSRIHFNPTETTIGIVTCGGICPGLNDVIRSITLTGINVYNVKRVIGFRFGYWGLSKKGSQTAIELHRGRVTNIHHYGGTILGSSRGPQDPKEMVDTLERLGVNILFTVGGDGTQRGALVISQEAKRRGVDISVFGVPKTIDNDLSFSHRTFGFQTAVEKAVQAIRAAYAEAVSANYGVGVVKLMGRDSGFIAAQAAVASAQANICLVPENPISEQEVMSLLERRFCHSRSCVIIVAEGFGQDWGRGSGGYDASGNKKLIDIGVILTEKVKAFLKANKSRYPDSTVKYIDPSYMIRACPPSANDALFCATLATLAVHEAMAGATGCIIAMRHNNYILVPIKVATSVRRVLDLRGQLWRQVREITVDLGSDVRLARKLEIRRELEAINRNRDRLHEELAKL
Procedure, shortened: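 Inhibition derived from concentration-response curves of luminescence, ranked by r2, response size and curve class; the underlying reaction used 1.25 nM PFK, 0.1 mM ATP and 0.5 mM F6P, 45 min, room temperature.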

[15] = Quantitative high throughput screen for delayed death inhibitors of the malarial parasite plastid, 96 hour incubation (AID 488745); also: potency is read from the fitted curve at half-maximal effect; nearly all actives have a fitted effect of over 70% in size
Procedure, shortened: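 Two-generation (96 h) exposure of luciferase-reporter P. falciparum in erythrocytes, 2% hematocrit, 0.1% parasitemia final, 37 C, 5% CO2, RPMI 1640 with 0.5% Albumax. Growth inhibition scored by reduced luminescence.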

[16] = target: Thioredoxin reductase 1, cytoplasmic (Rattus norvegicus) (UniProt O89049); assay: qHTS Assay for Substrates of Mammalian Selenoprotein Thioredoxin Reductase 1 (TrxR1) (AID 488772);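 also: a drop in NADPH fluorescence below the no-compound background marks a TrxR1 substrate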
Chain of Thioredoxin reductase 1, cytoplasmic (Rattus norvegicus) (O89049 whole entry, looked up): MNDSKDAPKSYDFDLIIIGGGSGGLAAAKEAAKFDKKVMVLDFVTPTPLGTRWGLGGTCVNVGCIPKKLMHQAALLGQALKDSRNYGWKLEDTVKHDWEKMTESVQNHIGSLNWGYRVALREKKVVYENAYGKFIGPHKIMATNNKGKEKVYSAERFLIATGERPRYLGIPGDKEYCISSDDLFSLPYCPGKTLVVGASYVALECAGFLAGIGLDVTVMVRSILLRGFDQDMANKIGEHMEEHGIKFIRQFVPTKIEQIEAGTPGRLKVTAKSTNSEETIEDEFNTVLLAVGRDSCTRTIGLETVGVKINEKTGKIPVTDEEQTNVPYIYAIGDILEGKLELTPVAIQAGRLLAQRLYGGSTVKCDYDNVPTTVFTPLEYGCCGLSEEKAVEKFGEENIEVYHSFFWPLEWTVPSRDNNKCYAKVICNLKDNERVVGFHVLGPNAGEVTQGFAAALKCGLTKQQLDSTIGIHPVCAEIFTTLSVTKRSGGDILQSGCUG
Procedure, shortened: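 In this dual-purpose format, potential substrates are identified from the first fluorescence read after selenite addition, not from the 8-minute delta. Rat enzyme is preincubated with NADPH and then with compound at ~22 deg C.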

[17] = target: Thioredoxin reductase 1, cytoplasmic (Rattus norvegicus) (UniProt O89049); assay: qHTS Assay for Inhibitors of Mammalian Selenoprotein Thioredoxin Reductase 1 (TrxR1) (AID 488773); settings: Potency: inhibition;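 also: drop in NADPH fluorescence over an 8 min run after selenite addition; nearly all actives have a fitted effect of over 40% in size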
Procedure, shortened: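 Inhibition is scored from the loss of NADPH fluorescence between first and last reads of an 8-min kinetic run. Selenite (400 uM) was the substrate, added after 15 min compound preincubation at room temperature.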

[18] = target: M-phase phosphoprotein 8 (Homo sapiens) (UniProt Q99549); assay: qHTS Validation Assay for Inhibitors for MPP8 Chromodomain Interactions with Methylated Histone Tails (AID 488949); also: potency is read from the fitted curve at half-maximal effect; nearly all actives have a fitted effect of over 55% in size
Chain of M-phase phosphoprotein 8 (Homo sapiens) (Q99549 whole entry, looked up): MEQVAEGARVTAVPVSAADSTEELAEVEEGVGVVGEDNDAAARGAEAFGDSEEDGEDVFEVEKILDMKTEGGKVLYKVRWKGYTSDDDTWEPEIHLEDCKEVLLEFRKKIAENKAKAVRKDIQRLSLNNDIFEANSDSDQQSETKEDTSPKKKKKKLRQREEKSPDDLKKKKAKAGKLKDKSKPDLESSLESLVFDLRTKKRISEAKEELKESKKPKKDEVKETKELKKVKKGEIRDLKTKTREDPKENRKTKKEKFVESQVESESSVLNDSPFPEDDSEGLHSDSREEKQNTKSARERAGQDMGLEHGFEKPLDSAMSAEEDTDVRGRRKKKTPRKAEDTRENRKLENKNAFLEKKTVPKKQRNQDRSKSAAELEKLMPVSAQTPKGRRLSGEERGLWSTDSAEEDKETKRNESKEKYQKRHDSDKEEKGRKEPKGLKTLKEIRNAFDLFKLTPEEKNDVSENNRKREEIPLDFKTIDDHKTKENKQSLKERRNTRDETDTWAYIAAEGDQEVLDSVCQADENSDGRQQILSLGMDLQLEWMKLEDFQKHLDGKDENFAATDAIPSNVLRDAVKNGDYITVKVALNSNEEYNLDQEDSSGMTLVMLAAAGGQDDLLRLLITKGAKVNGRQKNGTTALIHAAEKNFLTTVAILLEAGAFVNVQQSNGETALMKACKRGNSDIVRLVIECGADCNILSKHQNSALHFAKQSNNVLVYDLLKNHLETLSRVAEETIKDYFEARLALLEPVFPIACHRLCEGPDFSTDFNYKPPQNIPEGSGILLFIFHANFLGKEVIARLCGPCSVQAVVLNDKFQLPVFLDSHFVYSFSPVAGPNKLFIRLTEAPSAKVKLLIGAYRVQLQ
Procedure, shortened: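 Disruption of the preformed MPP8–trimethyl-H3K9 peptide complex (both 50 nM, 30 min, RT) is measured after 30 min compound exposure, using AlphaScreen proximity beads; aurintricarboxylic acid titration serves as plate control.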

[19] = target: Chromobox protein homolog 1 (Homo sapiens) (UniProt P83916); assay: qHTS Validation Assay for Inhibitors of HP1-beta Chromodomain Interactions with Methylated Histone Tails (AID 488953); also: potency is read from the fitted curve at half-maximal effect; nearly all actives have a fitted effect of over 50% in size
Chain of Chromobox protein homolog 1 (Homo sapiens) (P83916 whole entry, looked up): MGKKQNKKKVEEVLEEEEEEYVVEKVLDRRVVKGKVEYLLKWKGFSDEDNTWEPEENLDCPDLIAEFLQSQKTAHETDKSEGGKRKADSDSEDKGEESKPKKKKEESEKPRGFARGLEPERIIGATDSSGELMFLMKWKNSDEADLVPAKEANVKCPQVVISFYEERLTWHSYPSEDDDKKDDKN
Procedure, shortened: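 Compounds pinned into a preassembled complex of HP1-beta and trimethyl-K9 histone H3(1-18) biotin peptide (50 nM each; PBS pH 7.4, 0.01% Tween-20). After 30 min, bead-based AlphaScreen detection followed.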

[20] = target: Transient receptor potential cation channel subfamily V member 1 (Homo sapiens) (UniProt Q8NER1); assay: HTS Assay for Compounds that Act as Enhancers of the Vanilloid Receptor 1 (AID 488979)
Procedure, shortened: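 TRPV1-expressing cells loaded with Fluo-8 calcium dye; compounds added and calcium influx read kinetically for 3 min (agonist phase), then capsaicin at EC20 added and read 2 min more for enhancement. Fluorescence ex 480/em 520 nm.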

Measured: Potency

O=Nc1c(-c2c(O)[nH]c3ccccc23)[nH]c2ccccc12
active: [1] 355 nM | [2] 1580 nM | [3] 2240 nM | [4] 398 nM | [5] 501 nM | [15] 1170 nM | [18] 6.31 µM and 7.52 µM | [19] 3980 nM
inactive: all other assays above
